Consider eight compounds from PubChem BioAssay (Tox21).

The nature of assay [1]: A CellTox Green Cytotoxicity Assay to monitor cytotoxicity in HEK293 cells - 32 hour (AID 1224881). Further: nearly all actives have a fitted effect of over 40% in size. Further: potency means the concentration at half of the fitted maximal effect. A digest of the protocol: (§1)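 Each value comes from one timepoint of a single continuous run in which HEK293 cells with CellTox Green were exposed to compound for up to 40 h at 37 C, dye fluorescence rising with cell death.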
The nature of assay [2]: A CellTox Green Cytotoxicity Assay to monitor cytotoxicity in HepG2 cells - 0 hour (AID 1224882). Further: nearly all actives have a fitted effect of over 35% in size. In outline:
(§2)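 Continuous culture of HepG2 cells with a membrane-impermeant DNA dye; rising fluorescence marks dead cells. Compound exposure lasted up to 40 h at 37 C, with reads every 8 h from 0 h.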

A short description of assay [3]: A CellTox Green Cytotoxicity Assay to monitor cytotoxicity in HEK293 cells - 8 hour (AID 1224884). Further: nearly all actives have a fitted effect of over 35% in size. In outline: as §1
The nature of assay [4]: qHTS RealTime-Glo MT Cell Viability Assay in HepG2 cells - 16 hour (AID 1224885). Further: nearly all actives have a fitted effect of over 50% in size. A digest of the protocol: (§3)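 Compound treatment began 5 h after plating HepG2 cells (600/well) with NanoLuc luciferase and prosubstrate. Plates stayed at 37 C for 40 h; luminescence was captured at six time points, 0 h through 40 h.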
On the technique in general: qHTS replaces the single test concentration by a dilution series.

Assay [5] can be described thus: qHTS RealTime-Glo MT Cell Viability Assay in HEK293 cells - 24 hour (AID 1224886). Further: top concentration of the series differs between compounds; nearly all actives have a fitted effect of over 50% in size. A digest of the protocol:
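Quantitative high-throughput screen of the Tox21 10K library in HEK293: cells and RealTime-Glo reagents plated together, compound added at 5 h, luminescence monitored through 40 h at 37 C.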

Assay [6] is described as follows: qHTS RealTime-Glo MT Cell Viability Assay in HEK293 cells - 8 hour (AID 1224887). Further: top concentration of the series differs between compounds; nearly all actives have a fitted effect of over 50% in size. A digest of the protocol: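 qHTS format; HEK293 cells with NanoLuc/prosubstrate reagent, 37 C/5% CO2 for 5 h pre-dosing; compounds 23 nL in DMSO; luminescence at each time point reflects viable cells.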
Assay [7] in a line: qHTS RealTime-Glo MT Cell Viability Assay in HepG2 cells - 0 hour (AID 1224889). Further: nearly all actives have a fitted effect of over 50% in size. In outline:
as §3

The nature of assay [8]: A CellTox Green Cytotoxicity Assay to monitor cytotoxicity in HepG2 cells - 8 hour (AID 1224890). Further: nearly all actives have a fitted effect of over 45% in size. In outline: as §2
Assay [9] in a line: qHTS assay to identify small molecule antagonists of the estrogen receptor alpha (ER-alpha) signaling pathway using the BG1 cell line in the presence of 0.1 nM 17-beta-estradiol - cell viability counter screen (AID 1259241). Further: nearly all actives have a fitted effect of over 40% in size. Further: potency means the concentration at half of the fitted maximal effect. A digest of the protocol:
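VM7Luc4E2 cells (endogenous ER-alpha, 4×ERE-luciferase), hormone-starved 5 days in charcoal-stripped FBS, were treated with compounds plus 0.1 nM 17beta-estradiol for 22 hr at 37C; viability read in same wells as CellTiter-Fluor live-cell protease fluorescence.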

A short description of assay [10]: qHTS assay to identify small molecule antagonists of the androgen receptor (AR) signaling pathway using the MDA cell line in the presence of 0.5 nM R1881 - cell viability counter screen (AID 1259242). Further: nearly all actives have a fitted effect of over 45% in size. Further: potency means the concentration at half of the fitted maximal effect. In outline:
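Fluorescence from CellTiter-Fluor, which reports protease activity of live cells, was read 30 min after reagent addition to MDA-kb2 cells that had been incubated 16 hr with compound and 0.5 nM R1881.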

Assay [11] can be described thus: qHTS assay to identify small molecule HDAC inhibitors - cell viability counter screen (AID 1259365). A digest of the protocol: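 Wild-type HCT-116 cells were seeded at 1,500 per well, incubated overnight at 37 C, then exposed to compounds in DMSO for 2hr. Viability was read by CellTiter-Glo luminescence after 30min at room temperature.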
The nature of assay [12]: qHTS assay to identify small molecule agonists of the sonic hedgehog signaling (Shh) pathway - cell viability counter screen (AID 1259366). Further: nearly all actives have a fitted effect of over 50% in size. Further: potency means the concentration at half of the fitted maximal effect. A digest of the protocol:
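NIH/3T3-derived 3T3 Gli1-Luc cells (stable Gli1-responsive firefly luciferase reporter) were seeded, rested 4 hr at 37 C/5% CO2, then exposed to compounds in DMSO for 24 hr; viability was read by CellTiter-Fluor fluorescence in the same wells.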

A short description of assay [13]: qHTS assay to identify small molecule antagonists of the sonic hedgehog signaling (Shh) pathway - cell viability counter screen (AID 1259367). Further: nearly all actives have a fitted effect of over 55% in size. Further: potency means the concentration at half of the fitted maximal effect. In outline:
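Seed 3T3 Gli1-Luc cells at 2,000 per well; incubate 4 hr; add compound in DMSO, then conditioned medium; incubate at 37C with 5% CO2; add CellTiter-Fluor after 23 hr; read fluorescence 1 hr later.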

Assay [14] can be described thus: qHTS assay to identify small molecule agonists of the sonic hedgehog signaling (Shh) pathway (AID 1259368; calls by dose curve; further: series mostly up to about 92 µM; nearly all actives have a fitted effect of over 15% in size). A digest of the protocol: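 Luminescent signal was taken as a measure of Gli1-controlled luciferase expression in stably transfected NIH/3T3-derived cells that had been treated for 24 hr with compounds delivered in DMSO.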
Assay [15] is described as follows: A CellTox Green Cytotoxicity Assay to monitor cytotoxicity in HEK293 cells - 16 hour (AID 1224888). Further: nearly all actives have a fitted effect of over 35% in size. In outline:
as §1

The target of assay [16] is Estrogen receptor (Homo sapiens) (UniProt P03372). Briefly: qHTS assay to identify small molecule antagonists of the estrogen receptor alpha (ER-alpha) signaling pathway using the BG1 cell line in the presence of 0.1 nM 17-beta-estradiol (AID 1259244). Further: nearly all actives have a fitted effect of over 50% in size. A digest of the protocol: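 Quantitative high-throughput screen in VM7Luc4E2 cells: compound plus 0.1 nM E2 (final), 22 h, 37C, 5% CO2; ONE-Glo added, 30 min room temperature, luminescence measured.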

The nature of assay [17]: qHTS assay to identify small molecule HDAC inhibitors (AID 1259364). Further: top concentration of the series differs between compounds; nearly all actives have a fitted effect of over 45% in size. A digest of the protocol:
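Endogenous HDAC class I/II activity was measured in wild-type HCT-116 cells by HDAC-Glo luminescence after 2 h compound treatment.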

The nature of assay [18]: qHTS assay to identify small molecule phospholipidosis (PLD) inducers (AID 1259344; active means well fitted curve in the direction sought with a large enough effect; an effect the other way counts as inactive or inconclusive). In outline:
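Quantitative HTS in HepG2: compound plus LipidTOX Red dye for 24 h, paraformaldehyde fixation with Hoechst 33342, widefield high-content imaging; amiodarone as positive and DMSO as negative control.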

Assay [19] in a line: A CellTox Green Cytotoxicity Assay to monitor cytotoxicity in HepG2 cells - 32 hour (AID 1224883). Further: nearly all actives have a fitted effect of over 50% in size. A digest of the protocol: as §2

Unmarked numbers belong to inactive results. Records with an inconclusive call do not appear. The source made the active and inactive calls. Unless noted, the call rests on the fitted dose curve; in most records, active means well fitted curve in the direction sought with a large enough effect in the repeat runs; inconclusive means weak or mixed curves; inactive means no such curve, though single readings can be large; an effect the other way counts as inactive or inconclusive.

Sequence of Estrogen receptor (Homo sapiens) (P03372 whole entry, looked up): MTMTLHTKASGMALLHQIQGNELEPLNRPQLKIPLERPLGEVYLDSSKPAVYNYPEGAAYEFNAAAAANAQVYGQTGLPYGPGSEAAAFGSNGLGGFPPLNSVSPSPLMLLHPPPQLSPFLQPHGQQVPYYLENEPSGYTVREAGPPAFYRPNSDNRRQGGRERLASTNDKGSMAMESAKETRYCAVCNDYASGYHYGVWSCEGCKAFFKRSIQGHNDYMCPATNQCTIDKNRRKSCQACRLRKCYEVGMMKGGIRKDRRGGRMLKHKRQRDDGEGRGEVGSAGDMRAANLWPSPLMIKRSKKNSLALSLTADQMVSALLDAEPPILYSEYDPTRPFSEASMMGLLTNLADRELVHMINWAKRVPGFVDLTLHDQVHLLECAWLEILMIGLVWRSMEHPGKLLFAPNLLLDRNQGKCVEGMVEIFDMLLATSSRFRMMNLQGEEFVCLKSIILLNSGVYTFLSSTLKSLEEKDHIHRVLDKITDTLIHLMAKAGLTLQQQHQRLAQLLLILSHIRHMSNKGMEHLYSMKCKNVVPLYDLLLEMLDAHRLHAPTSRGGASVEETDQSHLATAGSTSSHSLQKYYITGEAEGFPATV

Consider `c1ccc2c(c1)CCc1ccccc1N2`, for which the Potency in [1] is 49.2 µM (active). The Potency entry in [2], in assay [3], in [4], in assay [5], in assay [6] and in assay [7] was “inactive” each time. In addition, the Potency result in [8], in [9], in assay [10], in assay [11], in assay [12] and in [13] was “inactive” each time. In assay [14], the Potency entry is “inactive”.

As to `CC(=O)Oc1ccc([N+](=O)[O-])cc1CCl`, the Potency entry in [1], in assay [2], in assay [3], in assay [4], in assay [15] and in assay [7] was “inactive” each time. Besides, the Potency result in assay [8], in assay [16], in assay [17], in assay [11] and in [14] was “inactive” throughout. In addition, the Potency in assay [9] was 54.5 µM (active); in assay [10] it was 30.6 µM (active); in assay [12], 27.3 µM (active); in assay [13], 27.3 µM (active).

As for `CCOC(C)=O`, the Potency entry in assay [1], in [2], in [3], in assay [4], in [5] and in [6] was “inactive” each time. Further, the Potency entry in [8], in assay [16], in [18], in [17], in assay [11] and in assay [12] was “inactive” in each case. The Potency entry in assay [13] and in assay [14] was “inactive” throughout.

As for `O=C1c2ccccc2C(=O)C1(O)O`, the Potency result in assay [1], in [2], in [3], in assay [4], in assay [6] and in [7] was “inactive” in each case. Also, the Potency entry in assay [8], in assay [9], in [10] and in assay [17] was “inactive” throughout. Also, the Potency in [13] was 54.8 µM (active).

Regarding `CC(C)(C)C(=O)C(=O)O`, the Potency result in [1], in assay [2], in assay [3], in [4], in assay [5] and in assay [6] was “inactive” each time. The Potency result in assay [7], in assay [9], in assay [16], in assay [17], in [11] and in assay [12] was “inactive” each time. Also, the Potency entry in assay [13] and in [14] was “inactive” in each case.

Turning to `Nc1cccc2c1CN(C1CCC(=O)NC1=O)C2=O` (stereo not given), the Potency result in assay [1], in [2], in assay [3], in assay [4], in assay [6] and in assay [15] was “inactive” in each case. Besides, the Potency entry in [7], in assay [8], in [10], in [16], in assay [18] and in assay [17] was “inactive” each time. Moreover, the Potency entry in assay [11], in assay [12], in assay [13] and in [14] was “inactive” each time.

On to `CCCCOc1ccc(OCCCN2CCOCC2)cc1`, for which the Potency result in assay [1], in [2], in [3], in [4], in [6] and in assay [15] was “inactive” in each case. The Potency result in [7], in assay [8], in assay [9], in [10], in assay [16] and in assay [18] was “inactive” each time. Besides, the Potency result in [17], in assay [11], in [12], in [13] and in [14] was “inactive” each time.

With `CC=C(Cl)Cl`, the Potency result in assay [2], in assay [19], in assay [3], in assay [4], in [6] and in [7] was “inactive” each time. Besides, the Potency result in [9], in assay [10], in assay [16], in assay [17], in [11] and in assay [12] was “inactive” each time. The Potency entry in [13] and in assay [14] was “inactive” each time.
